Assay outcomes from PubChem.
This is a sample that favours compounds with a hit; in the whole collection about 19% have one here.
S-ASM inh: inhibitors of human secretory acid sphingomyelinase. P17405. placental ASM, HMU-PC fluorogenic substrate, 60 min. Potency, µM (titrated, usually from 57.5 µM), usual class: inhibitors. hit rate 0.006% among 340,000. AID 504937
Target sequence (P17405 47-631 limits assumed): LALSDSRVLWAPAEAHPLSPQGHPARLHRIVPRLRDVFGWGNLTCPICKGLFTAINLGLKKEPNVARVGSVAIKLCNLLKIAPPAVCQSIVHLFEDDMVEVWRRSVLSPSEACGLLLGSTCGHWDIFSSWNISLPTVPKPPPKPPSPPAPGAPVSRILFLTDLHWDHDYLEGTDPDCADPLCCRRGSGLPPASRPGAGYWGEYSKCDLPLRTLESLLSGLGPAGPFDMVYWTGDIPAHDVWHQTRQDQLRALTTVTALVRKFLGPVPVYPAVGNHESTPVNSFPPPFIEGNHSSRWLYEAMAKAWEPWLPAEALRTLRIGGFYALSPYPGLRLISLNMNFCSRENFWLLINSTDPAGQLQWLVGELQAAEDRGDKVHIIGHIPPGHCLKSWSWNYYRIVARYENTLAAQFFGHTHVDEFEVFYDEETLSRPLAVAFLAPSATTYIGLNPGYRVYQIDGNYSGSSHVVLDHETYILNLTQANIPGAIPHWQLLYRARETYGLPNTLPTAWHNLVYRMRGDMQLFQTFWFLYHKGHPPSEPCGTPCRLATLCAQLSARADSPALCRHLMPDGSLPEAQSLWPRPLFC
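Human placenta-derived ASM enzyme was preincubated with compound for 10 minutes at room temperature, then given fluorogenic substrate HMU-PC0 (9 uM final) for 60 minutes at 37 °C; a pH 10 stop preceded fluorescence reading at Ex 386/Em 447 nm.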
DT40 TDP1 no CPT: qHTS for Inhibitors of human tyrosyl-DNA phosphodiesterase 1 (TDP1): qHTS in cells in absence of CPT. DT40 Tdp1-/- hTDP1 cells, no CPT, ATP luminescence, 48 h. Potency, µM (series often up to 46.2 µM), hits mostly inhibitors. hit rate 15% among 420,000; further: nearly all actives have a fitted effect of over 55% in size
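Stably hTDP1-transfected Tdp1-null chicken DT40 cells were treated with library compounds minus camptothecin and grown for at least 48 hr at 37 °C, after which cellular ATP was quantified by luminescence.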
TDP1 cell CPT: growth inhibition of DT40 Tdp1-/-;hTDP1 cells with camptothecin (screen for TDP1 inhibitors); chicken DT40 Tdp1-/-;hTDP1 cells + 20 nM CPT, ATP luminescence, 48 h; Potency, µM (doses to about 46.2 µM), usual class: inhibitors; hit rate 12% among 420,000; AID 686979; further: nearly all actives have a fitted effect of over 55% in size
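Cell growth measured by CellTiter-Glo luminescence after a minimum 48 h, 37 C compound exposure with 20 nM CPT in Tdp1-knockout DT40 cells stably expressing hTDP1, seeded 400/well; qHTS titration format.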
HepG2 tox-1: kills HepG2 cells in TGF-b inhibitor counter-screen; hit rate 0.76% among 410,000; HepG2 CAGA-GFP viability, ATP luminescence, 18 h; Potency, µM (titrated, usually from 46.1 µM), most hits filed as cytotoxic
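HepG2 CAGA-GFP cells (1000/well, DMEM with 1% FBS) received compound, then TGF-beta at 500 pg/mL final, and were incubated 18 hours at 37 degrees C. Viability was read by CellTiter-Glo luminescence. Media-only wells were set as complete cell-killing and DMSO as no toxicity.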
TGFb inhibitor: TGF-b pathway inhibition; HepG2 CAGA-GFP TGF-b/SMAD3 reporter, GFP fluorescence, 18 h; TGF-beta stimulated, 500 pg/mL final; Potency, µM (series often up to 46.1 µM), hits mostly inhibitors; AID 588855; hit rate 1.2% among 410,000; further: nearly all actives have a fitted effect of over 65% in size
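Per well, imaged GFP fluorescence of HEPG2 CAGA-GFP cells gives the signal; cells get compound, then TGF-beta (500 pg/mL final), 18 h at 37 degrees C; %Activity versus -TGF-beta and +DMSO controls.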
IL1B secr inh: inflammasome signaling inhibition, IL-1 beta readout. AID 743279. THP-1 LPS/ATP IL-1B secretion, AlphaLISA, 16 h; stronger effect = lower value. hit rate 4.7% among 360,000. activity change, % at 57.5 µM; in the data active means activity change below about -50%; inconclusive means mostly about -30% to -49%
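THP-1 cells pretreated 1 hr with compounds (up to 57.5 uM final), then stimulated with LPS (250 ng/mL final) plus ATP (1.25 mM final); secreted IL-1B measured by AlphaLISA after 16 hr, decreased signal indicating inhibition.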
TGFb confirm: confirmation of TGF-b signaling inhibitors in HepG2 reporter cells | shares compounds with TGFb inhibitor | HepG2 CAGA-GFP TGF-b reporter, GFP fluorescence, 18 h; cells stimulated with TGF-beta, 500 pg/mL | Potency, µM (highest dose often 46.1 µM), usual class: inhibitors | hit rate 63% among 1,600 | AID 720534; further: nearly all actives have a fitted effect of over 65% in size
HepG2 tox-2: toxic to HepG2 cells in TGF-b counterscreen; shares compounds with TGFb inhibitor; HepG2 CAGA-GFP viability, ATP luminescence, 18 h; cells stimulated with TGF-beta, 500 pg/mL; Potency, µM (series often up to 46.1 µM), actives largely listed as inhibitors; hit rate 27% among 1,600; AID 720535; further: nearly all actives have a fitted effect of over 70% in size
CCL64 TGFb inh: blocks TGF-b signaling in CCL64 reporter cells; shares compounds with TGFb inhibitor; CCL64 CAGA-GFP reporter, TGF-b stimulated, GFP fluorescence, 18 h; Potency, µM (titrated, usually from 46.1 µM), hits mostly inhibitors; hit rate 41% among 1,600; AID 720536; further: nearly all actives have a fitted effect of over 65% in size
TGFb COP inh: blocks TGF-b signaling in HepG2 COP reporter | shares compounds with TGFb inhibitor | HepG2 COP-GFP TGF-b reporter, GFP fluorescence, 18 h; cells stimulated by added recombinant TGF-beta | Potency, µM (doses to about 46.1 µM), usual class: inhibitors | hit rate 3% among 1,600; further: nearly all actives have a fitted effect of over 70% in size
A number is an active result; i = inactive; ? = inconclusive; nt = no result shown; [ ] = dose if it differs, or a comment. Unless noted, the call rests on the fitted dose curve; in most records, active means well fitted curve in the direction sought with a large enough effect; inconclusive means small, poorly fitted or top-dose-only effect, or another doubt; inactive means no such curve, though single readings can be large; an effect the other way counts as inactive or inconclusive.

SMILES	S-ASM inh	DT40 TDP1 no CPT	TDP1 cell CPT	HepG2 tox-1	TGFb inhibitor	IL1B secr inh	TGFb confirm	HepG2 tox-2	CCL64 TGFb inh	TGFb COP inh
CCCCOc1ccc(CSCCNC(=S)Nc2ccccc2)cc1	i	?	18.4µM	i	7.94µM	i	?	i	i	i
Cc1cccc(NC(=O)CSc2n[nH]c(-c3ccncc3)n2)c1	i	i	i	i	3.55µM	i	5.17µM	i	10.3µM	i
CC(=O)Oc1ccc(-c2ccc(C(=O)Nc3cccc(S(=O)(=O)N4CCOCC4)c3)cc2)cc1	i	16.4µM	23.1µM	i	11.2µM	-119.2	20.6µM	?	?	i
CSc1ccccc1NC(=O)C(C)N(C)CC(=O)N1CCN(Cc2ccccc2)CC1 (stereo not drawn)	i	20.6µM	?	i	?	i	?	i	i	i
CCN(Cc1ccncc1)Cc1ccc2c(c1)CN(C(=O)c1cccc3c(C)c(C)[nH]c13)CCO2	nt	i	i	nt	nt	nt	nt	nt	nt	nt
Cc1cc2nc(-c3ccco3)c(Cc3cccc(Cl)c3)n2c(C)c1Br	nt	?	?	nt	nt	i	nt	nt	nt	nt
COc1ccccc1CCN1COc2c(cc3c(C)c(C)c(=O)oc3c2C)C1	nt	?	?	i	i	nt	nt	nt	nt	nt
CNc1nc(NCc2ccc(C)cc2C)c2sccc2n1	nt	6.5µM	18µM	i	11µM	i	16µM	?	?	i
CCCc1nc([N+](=O)[O-])c(S(=O)(=O)c2ccccc2)n1CC(C)C	i	3.26µM	16.4µM	i	10µM	-100.1	20.6µM	?	16.4µM	i
Cc1ccc(S(=O)(=O)NC(=NC(Cc2ccccc2)C(=O)O)c2ccccc2)cc1 (stereo not drawn)	i	i	i	i	i	i	nt	nt	nt	nt
c1ccc(-c2noc(CN3CCc4sccc4C3)n2)cc1	i	i	i	i	i	i	nt	nt	nt	nt
CCOc1cc(/C=N/Nc2nc3ccccc3[nH]2)cc(Br)c1OCC(=O)N(C)C	i	13µM	10.3µM	i	8.91µM	-92.4	11.6µM	?	?	i
COc1ccccc1NC(=O)c1ccc(NC(=O)Cc2n[nH]c(=O)c3ccccc23)cc1	i	i	i	i	i	i	nt	nt	nt	nt
COCCNc1nc(NCc2ccccc2)nc2ccsc12	nt	9.2µM	21µM	i	2.5µM	i	3.7µM	?	4.1µM	i
COc1ccc(-c2nn(-c3ccccc3)cc2/C=N/Nc2ccc(S(N)(=O)=O)cc2[N+](=O)[O-])cc1OC	i	?	i	i	i	i	nt	nt	nt	nt
CN(C)c1ncnc2c1ncn2C1OC(CO)C(O)C1O (stereo not drawn)	i	2.91µM	2.91µM	i	0.631µM	i	0.651µM	5.8µM	?	i
CCCCN(CC)C(=O)c1c[nH]c2ccc(S(=O)(=O)N(C)c3ccc(Cl)cc3)cc2c1=O	nt	?	?	i	i	nt	nt	nt	nt	nt
COc1cccc(CN2CC(C(=O)NC3CCC(O)CC3)CCC2=O)c1 (stereo not drawn)	i	i	i	i	i	i	nt	nt	nt	nt
COc1ccc2c(c1)sc1nc(-c3ccccc3)cn12	i	0.92µM	0.517µM	i	10µM	?	?	?	14.6µM	i
COc1ccc(-c2cc(C(=O)Nc3c(Cl)cc(Cl)cc3Cl)c3ccccc3n2)cc1OC	i	?	?	i	i	i	nt	nt	nt	nt
CC(=O)n1nc(-c2ccncc2)nc1SCC(=O)Nc1cccc(Cl)c1	i	i	?	i	3.98µM	i	3.66µM	i	7.31µM	i
NC(c1csc(NC(=O)Nc2ccc(OC(F)(F)F)cc2)n1)C1CCCCC1 (stereo not drawn)	nt	9.2µM	10.3µM	7.94µM	8.91µM	-111.8	?	18.4µM	20.6µM	?
Oc1ccccc1-c1nc(NCc2cccnc2)c2ccccc2n1	i	?	?	i	20µM	?	?	?	?	i
CC(C)(C)c1cc(C(c2cccnc2)N2CCN(CCO)CC2)cc(C(C)(C)C)c1O (stereo not drawn)	i	2.3µM	1.5µM	13µM	7.9µM	-102	5.2µM	15µM	4.6µM	?
CCOc1ccc(N/C(N)=N/c2nc(C)cc(C)n2)cc1	i	25.9µM	20.6µM	i	?	i	i	i	?	i
SMILES	S-ASM inh	DT40 TDP1 no CPT	TDP1 cell CPT	HepG2 tox-1	TGFb inhibitor	IL1B secr inh	TGFb confirm	HepG2 tox-2	CCL64 TGFb inh	TGFb COP inh
COc1ccc(-c2cccc(-c3cc(=O)oc4cc(OC)cc(OC)c34)c2)cc1	i	0.651µM	1.3µM	i	1.41µM	i	1.64µM	i	1.46µM	i
COc1cc2cc(C#N)c(SCC(=O)OC(C)C)nc2cc1OC	nt	?	?	i	i	nt	nt	nt	nt	nt
CCc1ccc(C(=O)CC2(O)C(=O)N(CN3CCOCC3)c3ccccc32)cc1 (stereo not drawn)	i	?	i	i	?	i	nt	nt	nt	nt
CCCCn1c(SCC(=O)NC2CC2)nnc1-c1ccncc1	i	i	i	i	i	i	nt	nt	nt	nt
Brc1cccc(-c2nc3ccc(Br)cn3c2Cc2ccsc2)c1	nt	i	i	i	11.2µM	i	23.1µM	?	?	i
CC(=O)Nc1ncc(Cc2cc(Cl)ccc2Cl)s1	i	?	i	i	?	i	?	i	i	i
O=C(Nc1cccc2cccnc12)c1c(Cl)cc(Cl)cc1Cl	nt	nt	nt	i	i	nt	nt	nt	nt	nt
Cc1[nH]nc2ncc(C(=O)c3cc(F)ccc3O)cc12	i	?	?	i	i	i	nt	nt	nt	nt
O=C(/C(=C/c1ccc(Cl)cc1)c1nc2ccccc2[nH]1)c1cccs1	i	4.11µM	2.91µM	i	5.01µM	-111.9	3.26µM	2.59µM	4.11µM	i
COc1cccc(CN2CCNC(=O)C2CC(=O)NCCn2ccc3ccccc32)c1OC (stereo not drawn)	i	?	i	i	i	i	nt	nt	nt	nt
COC(CNC(=O)C(=O)NCC1OCCN1S(=O)(=O)c1ccccc1)OC (stereo not drawn)	nt	i	i	i	i	i	nt	nt	nt	nt
